Test [1] deals with Sphingosine kinase 1 (Homo sapiens) (UniProt Q9NYA1). Conditions: at 1 µM.
In test [2] the target is T1, Sphingosine kinase 2 (Homo sapiens) (UniProt Q9NRA0).
T1 sequence (whole entry): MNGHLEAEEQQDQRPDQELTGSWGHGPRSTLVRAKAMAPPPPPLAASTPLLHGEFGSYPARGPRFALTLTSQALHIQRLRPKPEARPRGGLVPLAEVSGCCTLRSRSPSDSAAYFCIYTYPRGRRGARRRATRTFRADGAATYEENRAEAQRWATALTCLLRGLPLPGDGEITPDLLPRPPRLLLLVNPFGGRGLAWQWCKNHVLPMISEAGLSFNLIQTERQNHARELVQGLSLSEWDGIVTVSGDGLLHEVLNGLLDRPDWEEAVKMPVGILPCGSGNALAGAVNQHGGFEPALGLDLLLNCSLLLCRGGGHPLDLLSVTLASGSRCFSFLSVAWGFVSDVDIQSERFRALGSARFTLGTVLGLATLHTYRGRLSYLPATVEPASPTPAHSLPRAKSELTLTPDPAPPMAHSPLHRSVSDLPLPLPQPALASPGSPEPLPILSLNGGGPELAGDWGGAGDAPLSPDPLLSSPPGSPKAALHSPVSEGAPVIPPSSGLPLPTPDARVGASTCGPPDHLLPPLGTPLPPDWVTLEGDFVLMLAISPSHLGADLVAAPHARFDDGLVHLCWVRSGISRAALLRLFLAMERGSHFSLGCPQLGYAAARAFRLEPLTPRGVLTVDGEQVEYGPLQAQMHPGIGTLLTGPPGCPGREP
Conditions: at 0.1 µM.

The target in test [3] is T1, Sphingosine kinase 2 (Homo sapiens). Conditions: at 1 µM.
Test [4] has as its target Casein kinase II subunit alpha (Homo sapiens) (UniProt P68400). Conditions: at 0.1 µM.
For test [5] the target is unchanged. Conditions: at 1 µM.
Test [6] addresses T2, Inhibitor of nuclear factor kappa-B kinase subunit alpha (Homo sapiens) (UniProt O15111).
T2 sequence (whole entry): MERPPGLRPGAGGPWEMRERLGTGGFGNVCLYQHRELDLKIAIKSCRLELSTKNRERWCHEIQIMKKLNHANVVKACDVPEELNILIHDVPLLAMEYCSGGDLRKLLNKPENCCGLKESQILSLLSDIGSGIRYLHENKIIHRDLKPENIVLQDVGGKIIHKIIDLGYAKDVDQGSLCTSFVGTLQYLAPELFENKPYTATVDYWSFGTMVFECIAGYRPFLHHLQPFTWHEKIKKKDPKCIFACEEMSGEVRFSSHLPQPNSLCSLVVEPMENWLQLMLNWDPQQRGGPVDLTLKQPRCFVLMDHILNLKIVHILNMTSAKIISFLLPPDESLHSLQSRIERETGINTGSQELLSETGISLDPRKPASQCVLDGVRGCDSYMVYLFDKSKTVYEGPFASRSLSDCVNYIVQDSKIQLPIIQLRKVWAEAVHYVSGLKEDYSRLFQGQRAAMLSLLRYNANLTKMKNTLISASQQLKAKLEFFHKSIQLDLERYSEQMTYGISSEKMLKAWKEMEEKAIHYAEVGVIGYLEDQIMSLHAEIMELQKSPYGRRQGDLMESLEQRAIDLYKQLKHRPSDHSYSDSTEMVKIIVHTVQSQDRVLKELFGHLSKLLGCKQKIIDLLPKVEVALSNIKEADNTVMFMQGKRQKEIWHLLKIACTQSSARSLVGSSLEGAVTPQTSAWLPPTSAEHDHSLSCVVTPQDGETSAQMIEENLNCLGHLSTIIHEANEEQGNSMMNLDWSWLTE
Conditions: at 0.1 µM.

Test [7] has as its target T2, Inhibitor of nuclear factor kappa-B kinase subunit alpha (Homo sapiens). Conditions: at 1 µM.
In test [8] the target is T3, Inhibitor of nuclear factor kappa-B kinase subunit beta (Homo sapiens) (UniProt O14920).
T3 sequence (whole entry): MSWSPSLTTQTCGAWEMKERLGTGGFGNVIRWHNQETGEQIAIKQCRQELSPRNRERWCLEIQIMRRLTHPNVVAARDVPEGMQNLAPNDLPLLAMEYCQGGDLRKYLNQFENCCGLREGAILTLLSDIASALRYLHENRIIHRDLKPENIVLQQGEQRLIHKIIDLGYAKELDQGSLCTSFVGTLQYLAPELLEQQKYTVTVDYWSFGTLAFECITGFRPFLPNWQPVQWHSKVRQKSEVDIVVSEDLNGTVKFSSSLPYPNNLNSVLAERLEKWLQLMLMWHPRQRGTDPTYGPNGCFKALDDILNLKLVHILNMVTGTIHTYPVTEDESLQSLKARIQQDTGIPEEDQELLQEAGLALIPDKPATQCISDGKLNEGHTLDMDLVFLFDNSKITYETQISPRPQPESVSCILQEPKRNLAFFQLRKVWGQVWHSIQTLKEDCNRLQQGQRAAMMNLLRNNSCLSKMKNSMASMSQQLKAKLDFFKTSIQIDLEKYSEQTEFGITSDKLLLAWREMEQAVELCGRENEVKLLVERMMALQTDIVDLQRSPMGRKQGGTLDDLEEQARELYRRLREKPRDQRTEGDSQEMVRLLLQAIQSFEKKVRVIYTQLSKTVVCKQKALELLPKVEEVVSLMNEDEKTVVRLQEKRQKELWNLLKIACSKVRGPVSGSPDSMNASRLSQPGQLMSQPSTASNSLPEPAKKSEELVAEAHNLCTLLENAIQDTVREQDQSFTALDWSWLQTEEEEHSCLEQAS
Conditions: at 0.1 µM.

The target in test [9] is T3, Inhibitor of nuclear factor kappa-B kinase subunit beta (Homo sapiens). Conditions: at 1 µM.
For test [10], the target named is T4, Inhibitor of nuclear factor kappa-B kinase subunit epsilon (Homo sapiens) (UniProt Q14164).
T4 sequence (whole entry): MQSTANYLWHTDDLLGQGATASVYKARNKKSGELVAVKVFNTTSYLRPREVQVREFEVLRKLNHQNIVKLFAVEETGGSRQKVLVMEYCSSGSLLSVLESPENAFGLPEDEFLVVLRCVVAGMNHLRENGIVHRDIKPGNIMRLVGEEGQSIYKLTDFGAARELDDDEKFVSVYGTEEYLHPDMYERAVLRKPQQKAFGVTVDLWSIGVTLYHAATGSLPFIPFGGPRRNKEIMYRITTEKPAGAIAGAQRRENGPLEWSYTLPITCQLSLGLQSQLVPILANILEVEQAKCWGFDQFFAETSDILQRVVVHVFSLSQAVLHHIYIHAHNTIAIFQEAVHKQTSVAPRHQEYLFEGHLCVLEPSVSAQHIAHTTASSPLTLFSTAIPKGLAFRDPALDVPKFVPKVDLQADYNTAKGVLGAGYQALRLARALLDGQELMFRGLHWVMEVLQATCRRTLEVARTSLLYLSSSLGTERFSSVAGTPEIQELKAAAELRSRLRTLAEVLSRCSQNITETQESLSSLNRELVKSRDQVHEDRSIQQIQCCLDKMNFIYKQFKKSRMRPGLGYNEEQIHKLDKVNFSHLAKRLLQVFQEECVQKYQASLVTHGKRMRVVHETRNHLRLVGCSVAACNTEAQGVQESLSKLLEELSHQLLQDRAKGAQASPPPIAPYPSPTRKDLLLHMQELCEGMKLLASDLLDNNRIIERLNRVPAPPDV
Conditions: at 0.1 µM.

For test [11], the target named is T4, Inhibitor of nuclear factor kappa-B kinase subunit epsilon (Homo sapiens). Conditions: at 1 µM.
Test [12] has as its target T5, Serine/threonine-protein kinase Nek1 (Homo sapiens) (UniProt Q96PY6).
T5 sequence (whole entry): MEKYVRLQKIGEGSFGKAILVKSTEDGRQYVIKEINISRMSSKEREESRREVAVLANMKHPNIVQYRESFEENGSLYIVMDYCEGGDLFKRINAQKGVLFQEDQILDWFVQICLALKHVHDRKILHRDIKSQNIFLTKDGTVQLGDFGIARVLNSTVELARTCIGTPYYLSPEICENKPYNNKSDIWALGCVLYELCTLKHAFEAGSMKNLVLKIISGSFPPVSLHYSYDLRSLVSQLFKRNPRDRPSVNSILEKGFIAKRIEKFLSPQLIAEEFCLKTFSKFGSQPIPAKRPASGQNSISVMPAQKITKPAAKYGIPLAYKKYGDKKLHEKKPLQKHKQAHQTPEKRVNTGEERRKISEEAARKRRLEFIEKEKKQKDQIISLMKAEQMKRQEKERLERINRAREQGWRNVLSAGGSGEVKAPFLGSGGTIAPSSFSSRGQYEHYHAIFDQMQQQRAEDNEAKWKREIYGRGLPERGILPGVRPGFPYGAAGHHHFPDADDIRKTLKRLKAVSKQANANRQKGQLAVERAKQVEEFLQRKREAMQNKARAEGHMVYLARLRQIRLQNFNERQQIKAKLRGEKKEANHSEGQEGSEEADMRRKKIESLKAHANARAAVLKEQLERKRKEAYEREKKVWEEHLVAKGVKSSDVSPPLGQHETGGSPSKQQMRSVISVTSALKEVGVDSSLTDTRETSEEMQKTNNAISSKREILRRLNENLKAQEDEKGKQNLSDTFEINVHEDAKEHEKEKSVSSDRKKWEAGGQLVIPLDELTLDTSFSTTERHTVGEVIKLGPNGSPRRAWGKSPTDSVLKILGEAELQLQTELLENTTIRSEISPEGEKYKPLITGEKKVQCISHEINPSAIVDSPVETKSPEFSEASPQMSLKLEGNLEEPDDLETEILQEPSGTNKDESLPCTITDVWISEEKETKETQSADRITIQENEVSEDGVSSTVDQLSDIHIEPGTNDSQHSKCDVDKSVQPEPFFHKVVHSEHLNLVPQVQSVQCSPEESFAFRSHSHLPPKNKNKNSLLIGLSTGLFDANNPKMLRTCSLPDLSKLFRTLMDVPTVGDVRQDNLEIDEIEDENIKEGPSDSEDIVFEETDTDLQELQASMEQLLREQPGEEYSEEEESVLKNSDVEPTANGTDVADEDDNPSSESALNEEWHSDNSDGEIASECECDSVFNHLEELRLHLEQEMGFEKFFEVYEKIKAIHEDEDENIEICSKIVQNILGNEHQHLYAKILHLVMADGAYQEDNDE
Conditions: at 0.1 µM.

In test [13] the target is T5, Serine/threonine-protein kinase Nek1 (Homo sapiens). Conditions: at 1 µM.
Test [14] deals with T6, Serine/threonine-protein kinase Nek2 (Homo sapiens) (UniProt P51955).
T6 sequence (whole entry): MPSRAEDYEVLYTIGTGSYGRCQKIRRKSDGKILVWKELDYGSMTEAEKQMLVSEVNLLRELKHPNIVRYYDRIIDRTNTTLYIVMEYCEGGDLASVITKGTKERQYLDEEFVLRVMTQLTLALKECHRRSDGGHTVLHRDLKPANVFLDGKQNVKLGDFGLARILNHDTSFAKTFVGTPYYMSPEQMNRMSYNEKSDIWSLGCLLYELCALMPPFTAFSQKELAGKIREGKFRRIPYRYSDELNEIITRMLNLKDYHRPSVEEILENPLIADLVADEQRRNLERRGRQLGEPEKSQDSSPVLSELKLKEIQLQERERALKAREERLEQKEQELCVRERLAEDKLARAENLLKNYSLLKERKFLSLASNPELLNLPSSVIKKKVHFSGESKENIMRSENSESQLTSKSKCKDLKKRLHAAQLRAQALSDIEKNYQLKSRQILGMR
Conditions: at 0.1 µM.

Test [15] concerns the target T6, Serine/threonine-protein kinase Nek2 (Homo sapiens). Conditions: at 1 µM.
Test [16] addresses Serine/threonine-protein kinase Nek6 (Homo sapiens) (UniProt Q9HC98). Conditions: at 0.1 µM.
Test [17] shares this target. Conditions: at 1 µM.
In test [18] the target is Serine/threonine-protein kinase Nek7 (Homo sapiens) (UniProt Q8TDX7). Conditions: at 0.1 µM.
Sequence of Serine/threonine-protein kinase Nek7 (Homo sapiens) (Q8TDX7 whole entry, looked up): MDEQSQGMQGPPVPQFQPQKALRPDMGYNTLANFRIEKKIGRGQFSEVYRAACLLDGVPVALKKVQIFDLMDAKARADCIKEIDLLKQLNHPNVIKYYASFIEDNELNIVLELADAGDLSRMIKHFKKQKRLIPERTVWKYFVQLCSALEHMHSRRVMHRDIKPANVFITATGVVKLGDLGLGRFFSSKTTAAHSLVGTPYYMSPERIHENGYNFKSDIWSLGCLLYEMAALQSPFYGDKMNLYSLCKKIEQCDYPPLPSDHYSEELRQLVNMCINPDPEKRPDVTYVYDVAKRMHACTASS
The target is the same in test [19]. Conditions: at 1 µM.
In test [20] the target is T7, Serine/threonine-protein kinase Nek9 (Homo sapiens) (UniProt Q8TD19).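 Note: reported value is the mean percent inhibition of NEK9.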
T7 sequence (whole entry): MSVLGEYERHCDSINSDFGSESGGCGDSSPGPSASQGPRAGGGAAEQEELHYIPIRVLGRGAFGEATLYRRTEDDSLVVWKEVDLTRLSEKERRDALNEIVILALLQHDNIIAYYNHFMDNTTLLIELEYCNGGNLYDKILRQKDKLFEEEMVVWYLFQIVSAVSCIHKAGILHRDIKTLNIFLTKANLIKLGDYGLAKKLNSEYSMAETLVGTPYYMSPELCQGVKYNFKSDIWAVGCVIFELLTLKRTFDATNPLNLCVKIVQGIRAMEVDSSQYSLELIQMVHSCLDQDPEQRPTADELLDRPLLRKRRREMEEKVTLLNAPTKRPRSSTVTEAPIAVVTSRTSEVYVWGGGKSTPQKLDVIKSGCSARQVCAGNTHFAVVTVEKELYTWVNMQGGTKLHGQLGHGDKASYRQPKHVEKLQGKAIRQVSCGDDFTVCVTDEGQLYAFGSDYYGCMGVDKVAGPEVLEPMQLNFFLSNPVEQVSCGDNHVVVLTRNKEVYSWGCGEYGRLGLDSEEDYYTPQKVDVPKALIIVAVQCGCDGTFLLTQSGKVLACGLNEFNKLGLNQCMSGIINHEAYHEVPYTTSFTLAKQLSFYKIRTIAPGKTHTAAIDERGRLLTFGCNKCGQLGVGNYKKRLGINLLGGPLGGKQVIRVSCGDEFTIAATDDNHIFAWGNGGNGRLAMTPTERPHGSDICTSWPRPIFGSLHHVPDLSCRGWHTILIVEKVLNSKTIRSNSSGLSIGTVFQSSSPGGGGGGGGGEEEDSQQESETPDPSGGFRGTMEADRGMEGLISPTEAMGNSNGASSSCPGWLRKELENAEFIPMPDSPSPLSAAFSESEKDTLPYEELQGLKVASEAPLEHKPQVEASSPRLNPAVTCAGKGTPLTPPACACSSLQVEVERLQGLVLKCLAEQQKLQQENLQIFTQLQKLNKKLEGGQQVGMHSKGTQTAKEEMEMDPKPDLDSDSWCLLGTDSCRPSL
Conditions: at 0.1 µM.

Sequence of Serine/threonine-protein kinase Nek6 (Homo sapiens) (Q9HC98 whole entry): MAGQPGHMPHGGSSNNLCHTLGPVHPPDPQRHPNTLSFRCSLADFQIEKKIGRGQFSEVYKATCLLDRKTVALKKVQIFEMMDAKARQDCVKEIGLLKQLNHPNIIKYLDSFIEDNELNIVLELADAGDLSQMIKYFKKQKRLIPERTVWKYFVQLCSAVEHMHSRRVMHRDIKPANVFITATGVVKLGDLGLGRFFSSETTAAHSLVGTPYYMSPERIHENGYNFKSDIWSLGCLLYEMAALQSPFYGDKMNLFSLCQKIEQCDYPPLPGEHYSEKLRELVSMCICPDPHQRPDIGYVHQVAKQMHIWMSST
Sequence of Casein kinase II subunit alpha (Homo sapiens) (P68400 whole entry, looked up): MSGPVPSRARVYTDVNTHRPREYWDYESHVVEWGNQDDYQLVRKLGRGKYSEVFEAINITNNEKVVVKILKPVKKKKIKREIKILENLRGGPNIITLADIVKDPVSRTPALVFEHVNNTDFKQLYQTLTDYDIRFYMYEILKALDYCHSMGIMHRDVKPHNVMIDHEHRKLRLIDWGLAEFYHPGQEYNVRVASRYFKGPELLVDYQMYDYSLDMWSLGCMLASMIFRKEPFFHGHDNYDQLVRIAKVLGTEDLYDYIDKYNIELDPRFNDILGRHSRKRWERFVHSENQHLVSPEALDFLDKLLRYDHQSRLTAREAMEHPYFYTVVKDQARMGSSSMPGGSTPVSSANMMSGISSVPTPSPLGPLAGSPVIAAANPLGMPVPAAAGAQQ
Sequence of Sphingosine kinase 1 (Homo sapiens) (Q9NYA1 whole entry): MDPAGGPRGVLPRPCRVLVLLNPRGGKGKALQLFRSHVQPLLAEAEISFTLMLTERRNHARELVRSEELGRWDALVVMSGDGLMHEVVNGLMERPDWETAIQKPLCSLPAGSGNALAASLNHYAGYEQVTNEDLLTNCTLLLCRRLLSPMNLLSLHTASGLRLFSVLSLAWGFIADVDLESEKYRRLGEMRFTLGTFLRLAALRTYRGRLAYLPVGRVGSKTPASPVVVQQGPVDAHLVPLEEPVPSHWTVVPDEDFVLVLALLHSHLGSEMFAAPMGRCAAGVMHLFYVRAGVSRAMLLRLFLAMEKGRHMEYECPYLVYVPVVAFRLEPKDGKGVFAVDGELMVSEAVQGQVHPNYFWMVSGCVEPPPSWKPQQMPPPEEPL

As to `CNC(=O)c1cccc(C#Cc2cncnc2Nc2ccc(OCc3cccc(F)c3)c(Cl)c2)c1`, the inhibition in test [1] was 2.62%; in test [2], 0.55%; in test [3], -7.19%; in test [4] it was 2.99%; in test [5] it was 10.1%; in test [6] it was -3.42%. Also, the inhibition in test [7] was -9.45%; in [8] it was 0.53%; in test [9] it was -0.35%; in test [10] it was 4.53%; in test [11], 1.01%; in [12], -0.52%. Besides, the inhibition in test [13] was -1.06%; in test [14] it was 0.09%; in test [15] it was -0.96%; in [16], 1.08%; in [17] it was 1.68%; in [18], 0.01%. Moreover, the inhibition came to 0.48% in test [19] and 0.64% in test [20].

The values above are taken from ChEMBL document CHEMBL1961873, “Compounds: GSK PKIS; Assays: Nanosyn kinase panel” (2012).
